Of roughly 8,800 targets only a part is listed; those with a hit were picked by preference. About 0.5% of all pairs of compound and target were hits.
Compound: CC1=C2C(=CC=C1)N=C(N(C2=O)C3=CC=CC=C3C)CN4C=NC5=C(N=CN=C54)N
Experiment: log2 fold change, soluble protein after heating vs DMSO (PISA); higher = thermal stabilisation; K562 lysate, 10 uM; active = over 0.2 and 3.5 SD of the protein, either way, in both replicates (recomputed)
How it was run: (§1)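 To prepare the extract, K562 pellets were dounce-homogenised in PBS pH 7.4 with 1 mM MgCl2, giving crude material at 1 mg/mL protein. This was treated with 10 μM compound for 30 min, then heated in aliquots for 3 min over 48°C-58°C before pooling and addition of NP-40 to 0.5% at 4°C. Centrifugation at 21,000xg for 90 min left soluble protein in the supernatant, which TMTpro 16plex LC-MS/MS quantified with equalised channel sums. Results are log-two fold changes in thermal stability compared with solvent controls, from duplicates.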

UniProt A9UHW6, sequence (A9UHW6 whole entry, looked up): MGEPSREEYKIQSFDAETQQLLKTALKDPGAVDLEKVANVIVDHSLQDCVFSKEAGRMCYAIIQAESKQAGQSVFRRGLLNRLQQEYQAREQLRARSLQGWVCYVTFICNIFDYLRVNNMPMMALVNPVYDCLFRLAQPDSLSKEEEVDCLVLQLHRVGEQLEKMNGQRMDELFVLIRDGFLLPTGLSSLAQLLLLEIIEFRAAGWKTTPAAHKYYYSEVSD
UniProt P01116, sequence (P01116 whole entry, looked up): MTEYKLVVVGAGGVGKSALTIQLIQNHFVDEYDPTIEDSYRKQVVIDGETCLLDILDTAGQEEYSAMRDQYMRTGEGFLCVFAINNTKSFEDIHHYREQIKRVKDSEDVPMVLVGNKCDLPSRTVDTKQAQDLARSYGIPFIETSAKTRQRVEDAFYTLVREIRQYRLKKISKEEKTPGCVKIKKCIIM
UniProt P83369, sequence (P83369 whole entry, looked up): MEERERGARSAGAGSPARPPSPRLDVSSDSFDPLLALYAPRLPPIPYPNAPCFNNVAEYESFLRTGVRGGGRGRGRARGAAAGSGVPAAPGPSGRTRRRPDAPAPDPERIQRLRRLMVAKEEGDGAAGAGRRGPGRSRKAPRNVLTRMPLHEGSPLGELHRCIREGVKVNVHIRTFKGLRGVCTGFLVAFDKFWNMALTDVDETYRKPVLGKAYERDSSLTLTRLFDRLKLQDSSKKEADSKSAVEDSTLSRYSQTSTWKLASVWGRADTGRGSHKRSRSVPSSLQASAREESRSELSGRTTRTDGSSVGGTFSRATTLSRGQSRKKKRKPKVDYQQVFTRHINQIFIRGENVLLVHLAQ
UniProt Q8TC05, sequence (Q8TC05 whole entry, looked up): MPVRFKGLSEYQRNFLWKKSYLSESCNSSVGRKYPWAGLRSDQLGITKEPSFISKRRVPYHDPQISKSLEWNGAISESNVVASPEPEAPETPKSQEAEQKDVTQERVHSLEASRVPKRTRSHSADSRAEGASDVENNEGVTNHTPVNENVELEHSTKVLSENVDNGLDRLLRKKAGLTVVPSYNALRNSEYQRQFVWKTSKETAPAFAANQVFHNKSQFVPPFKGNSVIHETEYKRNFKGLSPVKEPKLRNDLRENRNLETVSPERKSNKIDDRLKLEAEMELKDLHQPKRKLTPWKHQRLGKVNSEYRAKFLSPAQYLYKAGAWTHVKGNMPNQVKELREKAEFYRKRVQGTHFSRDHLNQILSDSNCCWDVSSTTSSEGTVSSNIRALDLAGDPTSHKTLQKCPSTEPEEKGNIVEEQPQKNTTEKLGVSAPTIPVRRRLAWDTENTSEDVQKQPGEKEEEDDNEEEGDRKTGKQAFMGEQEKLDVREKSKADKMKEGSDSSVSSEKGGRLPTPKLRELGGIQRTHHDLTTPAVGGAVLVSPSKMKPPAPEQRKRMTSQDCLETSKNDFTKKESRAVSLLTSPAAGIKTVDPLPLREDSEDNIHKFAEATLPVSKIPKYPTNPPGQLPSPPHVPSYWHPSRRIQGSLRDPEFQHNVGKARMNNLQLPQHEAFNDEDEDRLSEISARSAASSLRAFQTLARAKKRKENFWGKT
UniProt Q96T76, sequence (Q96T76 whole entry, looked up): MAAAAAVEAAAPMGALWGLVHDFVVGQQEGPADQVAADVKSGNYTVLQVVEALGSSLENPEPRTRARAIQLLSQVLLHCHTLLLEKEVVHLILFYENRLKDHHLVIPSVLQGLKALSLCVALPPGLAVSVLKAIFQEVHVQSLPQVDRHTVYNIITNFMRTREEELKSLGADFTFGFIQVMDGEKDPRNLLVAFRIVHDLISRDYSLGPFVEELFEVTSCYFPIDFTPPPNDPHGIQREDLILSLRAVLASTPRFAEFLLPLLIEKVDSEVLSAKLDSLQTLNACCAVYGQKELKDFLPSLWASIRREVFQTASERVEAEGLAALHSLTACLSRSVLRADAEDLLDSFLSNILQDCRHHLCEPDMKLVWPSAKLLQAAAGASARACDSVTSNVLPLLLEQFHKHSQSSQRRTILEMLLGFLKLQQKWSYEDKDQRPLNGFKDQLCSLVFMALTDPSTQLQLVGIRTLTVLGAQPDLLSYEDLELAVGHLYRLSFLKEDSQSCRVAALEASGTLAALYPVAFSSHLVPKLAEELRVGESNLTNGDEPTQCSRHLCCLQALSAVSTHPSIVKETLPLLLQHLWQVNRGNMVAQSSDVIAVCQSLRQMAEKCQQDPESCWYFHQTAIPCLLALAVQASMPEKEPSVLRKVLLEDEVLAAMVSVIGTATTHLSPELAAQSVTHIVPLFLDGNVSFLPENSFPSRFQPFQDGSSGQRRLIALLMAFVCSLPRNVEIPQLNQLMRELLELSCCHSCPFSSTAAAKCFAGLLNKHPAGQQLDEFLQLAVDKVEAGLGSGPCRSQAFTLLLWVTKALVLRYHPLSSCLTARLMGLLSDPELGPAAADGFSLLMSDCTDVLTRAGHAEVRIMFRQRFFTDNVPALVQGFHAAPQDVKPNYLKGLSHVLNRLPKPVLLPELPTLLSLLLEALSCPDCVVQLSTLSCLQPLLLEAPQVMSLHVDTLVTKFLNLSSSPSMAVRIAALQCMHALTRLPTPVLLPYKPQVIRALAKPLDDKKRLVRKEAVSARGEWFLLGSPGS
UniProt O75970, sequence (O75970 whole entry, looked up): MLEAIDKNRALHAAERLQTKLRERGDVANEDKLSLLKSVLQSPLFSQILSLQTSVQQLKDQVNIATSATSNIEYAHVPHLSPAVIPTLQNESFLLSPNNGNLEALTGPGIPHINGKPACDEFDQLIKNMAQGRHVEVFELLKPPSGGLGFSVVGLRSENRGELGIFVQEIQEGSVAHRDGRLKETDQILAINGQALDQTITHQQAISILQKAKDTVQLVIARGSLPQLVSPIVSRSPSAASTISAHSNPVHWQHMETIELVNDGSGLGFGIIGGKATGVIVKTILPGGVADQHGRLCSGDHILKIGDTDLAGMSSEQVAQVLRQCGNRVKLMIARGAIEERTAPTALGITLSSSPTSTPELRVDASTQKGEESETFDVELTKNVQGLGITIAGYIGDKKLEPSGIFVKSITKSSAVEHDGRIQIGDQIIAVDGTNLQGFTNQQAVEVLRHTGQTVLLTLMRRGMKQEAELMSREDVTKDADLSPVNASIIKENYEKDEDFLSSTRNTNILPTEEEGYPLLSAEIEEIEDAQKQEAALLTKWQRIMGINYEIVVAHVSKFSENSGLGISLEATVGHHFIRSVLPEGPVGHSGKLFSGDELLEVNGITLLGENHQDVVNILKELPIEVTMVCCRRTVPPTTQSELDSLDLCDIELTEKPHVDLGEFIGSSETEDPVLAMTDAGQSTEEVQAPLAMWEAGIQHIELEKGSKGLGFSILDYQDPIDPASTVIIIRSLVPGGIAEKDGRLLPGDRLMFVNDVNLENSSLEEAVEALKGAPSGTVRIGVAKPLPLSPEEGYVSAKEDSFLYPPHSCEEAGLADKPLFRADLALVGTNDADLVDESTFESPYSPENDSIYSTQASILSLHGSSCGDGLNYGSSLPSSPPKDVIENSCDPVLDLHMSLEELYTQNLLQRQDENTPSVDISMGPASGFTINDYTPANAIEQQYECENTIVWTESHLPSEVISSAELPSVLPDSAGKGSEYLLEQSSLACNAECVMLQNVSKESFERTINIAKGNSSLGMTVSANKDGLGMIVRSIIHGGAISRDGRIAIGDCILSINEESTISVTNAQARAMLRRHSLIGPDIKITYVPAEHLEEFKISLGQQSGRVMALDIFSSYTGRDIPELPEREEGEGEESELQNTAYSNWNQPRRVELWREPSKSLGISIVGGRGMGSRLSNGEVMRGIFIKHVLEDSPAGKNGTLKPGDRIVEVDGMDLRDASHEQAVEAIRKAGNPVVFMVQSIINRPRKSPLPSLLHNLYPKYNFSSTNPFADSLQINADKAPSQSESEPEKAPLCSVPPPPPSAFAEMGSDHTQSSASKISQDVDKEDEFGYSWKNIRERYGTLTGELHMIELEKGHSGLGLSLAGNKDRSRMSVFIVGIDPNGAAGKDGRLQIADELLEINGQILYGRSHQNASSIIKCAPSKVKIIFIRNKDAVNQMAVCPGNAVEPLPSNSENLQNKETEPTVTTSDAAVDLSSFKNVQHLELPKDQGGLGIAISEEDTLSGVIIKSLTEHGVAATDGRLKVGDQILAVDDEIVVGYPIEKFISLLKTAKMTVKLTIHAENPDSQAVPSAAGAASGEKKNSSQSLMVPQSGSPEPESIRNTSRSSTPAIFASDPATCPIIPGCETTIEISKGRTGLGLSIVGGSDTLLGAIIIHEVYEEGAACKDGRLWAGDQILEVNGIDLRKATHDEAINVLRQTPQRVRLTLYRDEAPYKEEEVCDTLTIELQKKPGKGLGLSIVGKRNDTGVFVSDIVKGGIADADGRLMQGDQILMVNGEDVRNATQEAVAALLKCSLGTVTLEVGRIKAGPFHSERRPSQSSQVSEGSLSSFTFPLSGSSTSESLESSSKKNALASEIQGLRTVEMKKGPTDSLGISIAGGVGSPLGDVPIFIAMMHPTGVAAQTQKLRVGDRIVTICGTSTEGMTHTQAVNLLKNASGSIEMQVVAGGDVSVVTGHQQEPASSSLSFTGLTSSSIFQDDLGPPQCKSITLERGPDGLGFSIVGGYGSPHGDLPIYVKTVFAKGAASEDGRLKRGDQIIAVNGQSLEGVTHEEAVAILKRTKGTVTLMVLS
UniProt Q5SRI9, sequence (Q5SRI9 whole entry, looked up): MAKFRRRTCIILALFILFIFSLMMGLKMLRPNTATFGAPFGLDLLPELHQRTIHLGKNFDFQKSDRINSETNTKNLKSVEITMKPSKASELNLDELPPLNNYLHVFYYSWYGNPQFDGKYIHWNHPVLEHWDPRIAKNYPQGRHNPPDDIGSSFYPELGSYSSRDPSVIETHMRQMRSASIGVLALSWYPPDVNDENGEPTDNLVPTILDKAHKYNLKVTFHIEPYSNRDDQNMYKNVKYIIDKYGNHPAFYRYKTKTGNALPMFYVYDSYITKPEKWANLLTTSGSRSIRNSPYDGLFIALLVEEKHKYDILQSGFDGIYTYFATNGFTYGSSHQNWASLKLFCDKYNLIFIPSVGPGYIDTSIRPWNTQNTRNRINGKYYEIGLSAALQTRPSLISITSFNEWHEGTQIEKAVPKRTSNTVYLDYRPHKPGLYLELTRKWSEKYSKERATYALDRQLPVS

Row | Target | log2 fold change
1 | MEX3A (UniProt A1L020) | 0.15 (inactive)
2 | KRAS (UniProt P01116) | 0.088 (inactive)
3 | LRRC9 (UniProt Q6ZRR7) | 0.008 (inactive)
4 | LRRIQ1 (UniProt Q96JM4) | -0.002 (inactive)
5 | LGALS3BP (UniProt Q08380) | 0.159 (inactive)
6 | MAP3K6 (UniProt O95382) | 0.012 (inactive)
7 | MDM1 (UniProt Q8TC05) | 0.018 (inactive)
8 | MIF4GD isoform 3 (UniProt A9UHW6) | 0.005 (inactive)
9 | MDM2 isoform 11 (UniProt Q00987) | -0.007 (inactive)
10 | MPDZ (UniProt O75970) | -0.024 (inactive)
11 | KIF3C (UniProt O14782) | 0.683 (inactive)
12 | LRP1 (UniProt Q07954) | 0.125 (inactive)
13 | LY6E (UniProt Q16553) | -0.075 (inactive)
14 | LSM11 (UniProt P83369) | 0.285 (inactive)
15 | LRPPRC (UniProt H7C3W8) | 0.219 (inactive)
16 | LRIF1 (UniProt Q5T3J3) | -0.072 (inactive)
17 | MMS19 isoform 8 (UniProt Q96T76) | 0.032 (inactive)
18 | MANEA (UniProt Q5SRI9) | 0.044 (inactive)

Compound: Cc1sc2c(c1C)C(c1ccc(Cl)cc1)=N[C@@H](CC(=O)OC(C)(C)C)c1nnc(C)n1-2
Experiment: as above
How it was run: as §1

Row | Target | log2 fold change
19 | MEX3A (UniProt A1L020) | -0.073 (inactive)
20 | KRAS (UniProt P01116) | 0.016 (inactive)
21 | MME (UniProt P08473) | 0.232 (inactive)
22 | KIF18B (UniProt Q86Y91) | -0.083 (inactive)
23 | LGALS3BP (UniProt Q08380) | -0.152 (inactive)
24 | LYN isoform 2 (UniProt P07948) | 0.043 (inactive)
25 | MAPKAP1 (UniProt Q9BPZ7) | -0.048 (inactive)
26 | KMT2B (UniProt Q9UMN6) | -0.012 (inactive)
27 | KIF21A (UniProt H0YI78) | 0.106 (inactive)
28 | MRPL30 isoform 2 (UniProt Q8TCC3) | -0.102 (inactive)
29 | MED28 (UniProt Q9H204) | -0.032 (inactive)
30 | MDM1 (UniProt Q8TC05) | -0.116 (inactive)
31 | MIF4GD isoform 3 (UniProt A9UHW6) | -0.051 (inactive)
32 | MAN2B2 (UniProt Q9Y2E5) | -0.007 (inactive)
33 | MPDZ (UniProt O75970) | -0.159 (inactive)
34 | KIF3C (UniProt O14782) | -0.059 (inactive)
35 | KRAS isoform 2 (UniProt P01116) | -0.006 (inactive)
36 | MAP4K4 isoform 6 (UniProt O95819) | -0.163 (inactive)
37 | LSM11 (UniProt P83369) | -0.045 (inactive)
38 | MEGF8 (UniProt Q7Z7M0) | 0.116 (inactive)
39 | MCUB (UniProt Q9NWR8) | 0.044 (inactive)
40 | MED25 isoform 3 (UniProt Q71SY5) | 0.01 (inactive)
41 | LRIF1 (UniProt Q5T3J3) | 0.048 (inactive)
42 | MRPL27 (UniProt Q9P0M9) | -0.048 (inactive)
43 | MMS19 isoform 8 (UniProt Q96T76) | -0.005 (inactive)
44 | MRC2 (UniProt Q9UBG0) | 0.209 (inactive)
45 | METTL21A (UniProt Q8WXB1) | -0.068 (inactive)
46 | MANEA (UniProt Q5SRI9) | 0.029 (inactive)

Compound: c1ccc([C@@H]2C[C@H]2NC2CCNCC2)cc1
Experiment: as above
How it was run: as §1

Row | Target | log2 fold change
47 | KIF2A isoform 2 (UniProt O00139) | 0.326 (inactive)
48 | KRAS (UniProt P01116) | -0.092 (inactive)
49 | MRPL22 (UniProt Q9NWU5) | 0.019 (inactive)
50 | MME (UniProt P08473) | -0.001 (inactive)
51 | LRRC9 (UniProt Q6ZRR7) | 0.209 (inactive)
52 | LGALS3BP (UniProt Q08380) | -0.071 (inactive)
53 | LYN isoform 2 (UniProt P07948) | 0.102 (inactive)
54 | MRPL30 isoform 2 (UniProt Q8TCC3) | 0.476 (inactive)
55 | MED28 (UniProt Q9H204) | 0.018 (inactive)
56 | LEPROT (UniProt O15243) | -0.161 (inactive)
57 | MDM1 (UniProt Q8TC05) | -0.866 (active)
58 | MIF4GD isoform 3 (UniProt A9UHW6) | -0.029 (inactive)
59 | MAN2B2 (UniProt Q9Y2E5) | 0.255 (inactive)
60 | MDM2 isoform 11 (UniProt Q00987) | -0.158 (inactive)
61 | MPDZ (UniProt O75970) | -0.09 (inactive)
62 | KIF3C (UniProt O14782) | 0.022 (inactive)
63 | LY6E (UniProt Q16553) | -0.815 (inactive)
64 | MAPK7 (UniProt Q13164) | 0.042 (inactive)
65 | LSM11 (UniProt P83369) | -0.089 (inactive)
66 | MEGF8 (UniProt Q7Z7M0) | 0.1 (inactive)
67 | MCUB (UniProt Q9NWR8) | 0.205 (inactive)
68 | MED25 isoform 3 (UniProt Q71SY5) | 0.052 (inactive)
69 | LRIF1 (UniProt Q5T3J3) | -0.071 (inactive)
70 | MRPL27 (UniProt Q9P0M9) | 0.208 (inactive)
71 | MMS19 isoform 8 (UniProt Q96T76) | 0.018 (inactive)
72 | MRC2 (UniProt Q9UBG0) | -0.084 (inactive)
73 | METTL21A (UniProt Q8WXB1) | 0 (inactive)
74 | MANEA (UniProt Q5SRI9) | -0.161 (inactive)

Reference: the supplement of paper PMC10849652
